The values that follow come from PubChem BioAssay (NCATS).

Results filed as inconclusive are left out. Activity calls are given as the source filed them. The call rests on the fitted dose curve; in most records, active means well fitted curve in the direction sought with a large enough effect; inconclusive means small, poorly fitted or top-dose-only effect, or another doubt; inactive means no such curve, though single readings can be large; an effect the other way counts as inactive or inconclusive.

The nature of test [1]: Quantitative High-Throughput drug screen in 47 multiple myeloma cell lines against the NCATS MIPE library collection: Karpas620_DSMZ cell viability assay (AID 1918959). Further: nearly all actives have a fitted effect of over 30% in size. In outline: (§1)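 Myeloma cells (500 per well) were exposed to MIPE 4.0 compounds by pin transfer and incubated 48 hours at 37C, 5% CO2. Viability was read as ATP by CellTiter-Glo luminescence, normalised to DMSO (100%) and media-only (0%) wells.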

Test [2] is described as follows: Quantitative High-Throughput drug screen in 47 multiple myeloma cell lines against the NCATS MIPE library collection: JIM3_ECACC cell viability assay (AID 1918963; further: nearly all actives have a fitted effect of over 35% in size). In outline: as §1
A short description of test [3]: Quantitative High-Throughput drug screen in 47 multiple myeloma cell lines against the NCATS MIPE library collection: JIM1_ECACC cell viability assay (AID 1918964). The gist of the method:
(§2)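 Viability readout: CellTiter-Glo luminescence following 5 min room-temperature incubation with reagent. Prior exposure: 48 h, 37C, humidified 5% CO2, 500 cells per well.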

The nature of test [4]: Quantitative High-Throughput drug screen in 47 multiple myeloma cell lines against the NCATS MIPE library collection: INA6_PLB cell viability assay (AID 1918965; further: nearly all actives have a fitted effect of over 55% in size). The gist of the method: (§3)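 CellTiter-Glo ATP luminescence gave viability after 48 h compound treatment at 37C of 500 multiple myeloma cells per well. Normalisation used DMSO-only wells as 100% and media-only wells as 0% viability; primary qHTS of approved and investigational drugs.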

The nature of test [5]: Quantitative High-Throughput drug screen in 47 multiple myeloma cell lines against the NCATS MIPE library collection: JJN3_DSMZ cell viability assay (AID 1918966; further: nearly all actives have a fitted effect of over 50% in size). In outline:
as §2

Test [6] is described as follows: Quantitative High-Throughput drug screen in 47 multiple myeloma cell lines against the NCATS MIPE library collection: H1112_PLB cell viability assay (AID 1918967; further: nearly all actives have a fitted effect of over 30% in size). In outline:
as §2

Test [7] is described as follows: Quantitative High-Throughput drug screen in 47 multiple myeloma cell lines against the NCATS MIPE library collection: KMS12BM_JCRB cell viability assay (AID 1918971). Further: nearly all actives have a fitted effect of over 35% in size. The gist of the method:
(§4)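 Inhibition of cell viability is measured here. Each line was plated at 500 cells per well, treated with MIPE 4.0 drugs, kept 48 hours at 37C, then assayed for ATP content by CellTiter-Glo luminescence.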

The nature of test [8]: Quantitative High-Throughput drug screen in 47 multiple myeloma cell lines against the NCATS MIPE library collection: KMS12PE_JCRB cell viability assay (AID 1918972). Further: nearly all actives have a fitted effect of over 30% in size. The gist of the method:
as §3

The nature of test [9]: Quantitative High-Throughput drug screen in 47 multiple myeloma cell lines against the NCATS MIPE library collection: KMS26_JCRB cell viability assay (AID 1918975). Further: nearly all actives have a fitted effect of over 45% in size. In outline:
as §4

Test [10] in a line: Quantitative High-Throughput drug screen in 47 multiple myeloma cell lines against the NCATS MIPE library collection: MMM1_PLB cell viability assay (AID 1918976). Further: nearly all actives have a fitted effect of over 35% in size. The gist of the method:
(§5)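 ATP-based CellTiter-Glo luminescence after 48 h drug exposure (37 °C, 5% CO2) of 500 myeloma cells per well. DMSO-only wells set 100% viability, media-only wells 0%; MIPE 4.0 library added by pin tool.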

Test [11] in a line: Quantitative High-Throughput drug screen in 47 multiple myeloma cell lines against the NCATS MIPE library collection: NCIH929_DSMZ cell viability assay (AID 1918978). Further: nearly all actives have a fitted effect of over 35% in size. The gist of the method:
as §5

Test [12] is described as follows: Quantitative High-Throughput drug screen in 47 multiple myeloma cell lines against the NCATS MIPE library collection: OCIMY1_PLB cell viability assay (AID 1918979). Further: nearly all actives have a fitted effect of over 35% in size. The gist of the method: as §5
A short description of test [13]: Quantitative High-Throughput drug screen in 47 multiple myeloma cell lines against the NCATS MIPE library collection: KHM11_PLB cell viability assay (AID 1918962). Further: nearly all actives have a fitted effect of over 35% in size. In outline:
as §1

Test [14] in a line: Quantitative High-Throughput drug screen in 47 multiple myeloma cell lines against the NCATS MIPE library collection: Karpas25_ECACC cell viability assay (AID 1918968; further: nearly all actives have a fitted effect of over 35% in size). The gist of the method: as §2
A short description of test [15]: Quantitative High-Throughput drug screen in 47 multiple myeloma cell lines against the NCATS MIPE library collection: MOLP8_DSMZ cell viability assay (AID 1918977). Further: nearly all actives have a fitted effect of over 45% in size. In outline:
as §5

A short description of test [16]: Quantitative High-Throughput drug screen in 47 multiple myeloma cell lines against the NCATS MIPE library collection: KMS27_JCRB cell viability assay (AID 1918970). Further: nearly all actives have a fitted effect of over 30% in size. The note with it: KMS27 myeloma cells, CellTiter-Glo ATP viability, 48 h; viability (% of DMSO): at 45.8 µM (top of the series). The gist of the method: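 Myeloma cells (500 per well) were exposed to MIPE 4.0 compounds for 48 h at 37 °C, 5% CO2; viability was read as ATP luminescence with CellTiter-Glo, normalized to DMSO-only (100%) and media-only (0%) wells.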
For orientation: Cellular ATP, detected with luciferase, serves as a proxy for viable cell number.

A short description of test [17]: Quantitative High-Throughput drug screen in 47 multiple myeloma cell lines against the NCATS MIPE library collection: KMS21BM_JCRB cell viability assay (AID 1918974). The following applies: ATP luminescence, 48 h; viability: at 45.8 µM (top of the series). In outline:
as §2

A short description of test [18]: Quantitative High-Throughput drug screen in 47 multiple myeloma cell lines against the NCATS MIPE library collection: KMS20_JCRB cell viability assay (AID 1918973). Further: nearly all actives have a fitted effect of over 45% in size. In outline:
as §2
Potency means the concentration at half of the fitted maximal effect.

In the case of `C[C@H]1[C@@H](OC(=O)CCC(=O)O)O[C@@H]2O[C@@]3(C)CC[C@@H]4[C@H](C)CC[C@@H]1[C@@]24OO3`, the Potency in test [1] was 0.166 µM (active); in test [2] it was 6.62 µM (active); in test [3], 0.935 µM (active); in [4] it was 2.64 µM (active); in test [5], 1.48 µM (active); in test [6], 16.6 µM (active). Besides, the Potency in [7] was 5.26 µM (active); in test [8], 1.05 µM (active); in test [9] it was 14.8 µM (active); in [10], 5.9 µM (active); in test [11] it was 2.64 µM (active); in test [12] it was 14.8 µM (active).

Take `O=C(NCc1ccccc1)[C@H](Cc1ccccc1)NC(=O)[C@@H]1O[C@@H]1C(=O)NCCc1ccc(O)cc1`: the Potency in [1] is 26.4 µM (active); in test [3] it was 18.7 µM (active); in [14], 23.5 µM (active); in test [8], 23.5 µM (active); in test [10], 20.9 µM (active). In addition, the Potency result in test [13], in test [6] and in [11] was “inactive” each time.

As for `Cc1coc2c1C(=O)C(=O)c1c-2ccc2c(C)cccc12`, the Potency in test [1] is 6.62 µM (active); in [4], 13.2 µM (active); in test [14], 2.96 µM (active); in [7], 13.2 µM (active); in test [9], 6.62 µM (active); in test [10], 20.9 µM (active). Besides, the Potency in [15] was 9.35 µM (active). Also, the Potency result in test [13] and in test [3] was “inactive” in each case.

A word on the viability: it is a read-out of living cells in per cent, often relative to untreated cells. For the molecule `CCCCC(=O)O[C@]1(C(=O)CO)[C@@H](C)C[C@H]2[C@@H]3CCC4=CC(=O)C=C[C@]4(C)[C@@]3(F)[C@@H](O)C[C@@]21C`, the Potency entry in test [1], in test [13], in test [2], in test [7], in [9] and in [10] was “inactive” each time. The Potency result in [11] and in [12] was “inactive” in each case. Besides, the Potency in test [14] was 0.0148 µM (active); in test [16], 11.8 µM (active); in test [15] it was 0.526 µM (active). Besides, the viability in test [17] was 131% (active).

Turning to `Oc1cc2c(cc1O)C1c3ccc(O)c(O)c3OCC1(O)C2` (stereo not drawn), the Potency result in test [1], in [13], in [2], in test [6], in test [16] and in test [7] was “inactive” in each case. Moreover, the Potency entry in test [8], in test [9], in test [15], in test [11] and in test [12] was “inactive” throughout.

For the molecule `Cn1cc(-c2ccc3ncc(Cc4ccc5ncccc5c4)n3n2)cn1`, the Potency entry in [1], in test [6], in test [14], in test [9], in test [15] and in test [11] was “inactive” in each case. Moreover, the Potency entry in test [12] was “inactive”. In addition, the results for the Potency in test [2] and in test [4] were 16.6 µM (active) and 13.2 µM (active), respectively.

In the case of `CC(C)(O)CC[C@@H](O)[C@](C)(O)[C@H]1CC[C@@]2(O)C3=CC(=O)[C@@H]4C[C@@H](O)[C@@H](O)C[C@]4(C)[C@@H]3CC[C@]12C`, the Potency result in [1], in [2], in test [3], in test [5], in test [6] and in [14] was “inactive” throughout. For the same molecule, the Potency entry in test [16], in test [8], in [18] and in test [11] was “inactive” in each case.

As to `Cc1ccccc1C(=O)Nc1ccc(C(=O)N2CCCC(O)c3cc(Cl)ccc32)c(C)c1` (stereo not drawn), the Potency entry in test [1], in test [2], in test [7], in [15] and in test [12] was “inactive” throughout. Moreover, the Potency is 13.2 µM (active) in test [5] and 14.8 µM (active) in [14].

Regarding `c1ccc2c(Oc3nc(Nc4ccc(N5CCOCC5)cc4)c4ncn(C5CCCCC5)c4n3)cccc2c1`, the Potency result in test [1] and in test [15] was “inactive” each time. For the same molecule, the values for the Potency in [2], in test [7] and in test [10] were 18.7 µM (active), 16.6 µM (active) and 13.2 µM (active), respectively.

As to `Oc1cc(-c2nc(-c3ccccc3)[nH]c2-c2ccncc2)ccc1Cl`, the Potency in test [1] is 5.9 µM (active); in test [13], 1.18 µM (active); in test [2], 20.9 µM (active); in test [5], 18.7 µM (active); in [14], 2.96 µM (active); in [16], 2.64 µM (active). For the same molecule, the Potency in test [7] was 20.9 µM (active); in test [8], 14.8 µM (active); in test [18], 8.33 µM (active); in [17] it was 3.32 µM (active); in [9] it was 16.6 µM (active); in [10] it was 18.7 µM (active). Also, the figures for the Potency in test [15] and in test [12] were 16.6 µM (active) and 10.5 µM (active), respectively.

As for `CS[C@H]1SC[C@@H]2C(=O)N(C)[C@H](C(C)C)C(=O)OC[C@H](NC(=O)c3cnc4ccccc4n3)C(=O)N[C@H](C)C(=O)N(C)[C@@H]1C(=O)N(C)[C@H](C(C)C)C(=O)OC[C@H](NC(=O)c1cnc3ccccc3n1)C(=O)N[C@H](C)C(=O)N2C`, the Potency in [1] is 0.001 µM (active); in test [13], 0.0093 µM (active); in test [4], 0.001 µM (active); in test [6], 0.0118 µM (active); in [14] it was 0.001 µM (active); in test [16] it was 0.001 µM (active). The Potency in test [7] is 0.003 µM (active); in [8], 0.001 µM (active); in [9] it was 0.0132 µM (active); in [10], 0.0118 µM (active); in test [15], 0.0047 µM (active); in test [11] it was 0.001 µM (active). For the same molecule, in test [12], the Potency is 0.0209 µM (active).

Consider `O=c1[nH]c(=O)n([C@H]2C[C@@H](O)[C@@H](CO)O2)cc1C=CBr`, for which the Potency result in test [1], in test [2], in test [3], in [4], in [5] and in test [6] was “inactive” in each case. The Potency entry in test [14], in [16], in test [8], in [18] and in test [15] was “inactive” each time.

`O=C(O)[C@H](CC(=O)N1C[C@@H]2CCCC[C@H]2C1)Cc1ccccc1`: the Potency result in [1], in test [13], in [2], in [5], in [18] and in test [9] was “inactive” each time. In test [11], the Potency result was “inactive”.

Take `O=C(NNC(=O)c1ccc(CNS(=O)(=O)c2ccc(F)c(Cl)c2)cc1)c1ccccc1`: the Potency result in test [1], in test [13], in test [2], in test [5], in [14] and in test [16] was “inactive” in each case. In addition, the Potency entry in test [18], in [15], in test [11] and in test [12] was “inactive” each time.

On to `Cc1cc(C(=O)NOCCO)c(Nc2ccc(I)cc2F)n(C)c1=O`, for which the figures for the Potency in test [1], in test [5] and in [16] were 0.0059 µM (active), 4.69 µM (active) and 0.0026 µM (active), respectively. The Potency entry in test [3] and in test [9] was “inactive” in each case.
